Compounds without any hit were thinned out: in the full panel of roughly 79,000, 15% have a hit. Values without a mark were called inactive. The source made the active and inactive calls. Cut-off read from the data, not from the text of the source: active = growth inhibition above about 70%; inactive = the rest.

Here are results for eight compounds from PubChem BioAssay (NCI).

A short description of this assay: NCI Yeast Anticancer Drug Screen. Data for the rad52 strain (AID 147).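 Note: 0% = growth of vehicle-treated control cultures.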 The note with it: S. cerevisiae rad52 mutant growth inhibition, stronger effect = higher value. Here is the method:
Growth inhibition of yeast strains with defined genetic alterations is measured as a screen for potential anti-cancer activity. Selected strains with alterations in DNA damage repair or cell cycle control were exposed to compounds and growth inhibition was measured relative to vehicle treated controls. The strain used in this assay is rad52

Turning to `CCc1c(Cl)c(C)cc(O)c1Cl`, the growth inhibition reads like this: (at 1.2 µM) 4%; (at 3.7 µM) -9%; (at 11.0 µM) 8%; (at 33.0 µM) 22%; (at 100.0 µM) 96% (active).
For `O=C(CC(=O)n1nc(-c2ccccc2)c(N=Nc2ccc(Cl)cc2)c1-c1ccccc1)Nc1cccc(Cl)c1`, in that order: -4%, -1%, 1%, 0% and 0%.
Taken in the same sequence, the figures for `Nc1ncc(-c2ccc(Br)cc2)s1` were 20%, 35%, 36%, 92% (active) and 98% (active).
Taken in the same sequence, the figures for `CCc1c[n+]([O-])c(C)cc1[N+](=O)[O-]` were 2%, 7%, 21%, 57% and 90% (active).
On to `c1ccc(Cc2cc(-c3ccccc3)n[nH]2)cc1`, for which the growth inhibition was -7% (at 1.2 µM); -5% (at 3.7 µM); -12% (at 11.0 µM); 0% (at 33.0 µM); 59% (at 100.0 µM).
Regarding `O=C1CC(=O)c2ccccc21`, the growth inhibition by setting is: (at 1.2 µM) -2%; (at 3.7 µM) -1%; (at 11.0 µM) 3%; (at 33.0 µM) 9%; (at 100.0 µM) 50%.
Taken in the same sequence, the figures for `CC[N+]1(C)CCC(O)(c2ccc(OC)cc2)C(C(=O)c2ccc(OC)cc2)C1` (stereo not given) were -10%, -13%, -22%, -19% and -20%.
For `OCc1ccccc1Cc1ccccc1`, in that order: -4%, 0%, -2%, -3% and -3%.
